Test results published in PubChem BioAssay AID1159580 (chemical genetic matrix, 2015).
Out of some 5,500 compounds screened, about 2,000 (36%) were called active. Roughly 18% stayed inconclusive and do not appear here. No stated cut-off is given here; in the data, active means normalized growth mostly below about 0.91 (no sharp cut-off); inconclusive means no clear call, values can overlap the other calls; inactive means mostly above about 0.92. Some of the results follow.

Assay: chemical genetic growth profiling, strain panel (AID 1159580);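 further: tested at 20 µM; growth read once vehicle control cultures reached saturation at 30 °C; 1 = growth at the plate median or of vehicle wells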
Conditions: S. cerevisiae deletion strains, growth OD

Measured: normalized growth

CCCCOC(=O)NS(=O)(=O)c1sc(CC(C)C)cc1-c1ccc(Cn2c(CC)nc3c(C)cc(C)nc32)cc1
inactive: locus YAL013W, strain DEP1, stronger effect = lower value 1 | locus YAL040C, strain CLN3, stronger effect = lower value 1.01 | locus YCL061C, strain MRC1 (second series), stronger effect = lower value 0.999 | locus YDR150W, strain NUM1, stronger effect = lower value 1.01 | locus YDR363W, strain ESC2, stronger effect = lower value 0.988 | locus YER002W, strain NOP16, stronger effect = lower value 0.997 | locus YJR075W, strain HOC1, stronger effect = lower value 0.999 | locus YNL128W, strain TEP1, stronger effect = lower value 1 | locus YNL153C, strain GIM3, stronger effect = lower value 0.923 | locus YNL175C, strain NOP13, stronger effect = lower value 1 | locus YNL197C, strain WHI3, stronger effect = lower value 1 | locus YNL224C, strain SQS1, stronger effect = lower value 0.98 | locus YOR083W, strain WHI5 (second series), stronger effect = lower value 0.919
